In PubChem BioAssay (EPA / NIEHS):
The source made the active and inactive calls. How the source made its calls: active means hit-call score of the fitted dose curve at least 0.9, where 1 is the maximum; inactive means score below 0.9.

Assay: ATG_GRE_CIS: Attagene CIS-FACTORIAL HepG2 Assay for human Glucocorticoid Response Elements (GRE) (AID 2282947)
Settings: HepG2 GRE cis-reporter, Attagene multiplex mRNA; actives raise or lower the signal
Procedure, shortened: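 Fluorescence intensity of reporter-specific cDNA fragments, separated by capillary electrophoresis, provides the signal. Constructs carry cis-regulating promoters in transiently transfected HepG2 liver cells; 24 h incubation; fitting is bidirectional against DMSO.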

Q: For `Nc1ccc(N=Nc2ccccc2)cc1`, which outcome is on record?
A: Its outcome is “inactive”.

Q: Which outcome does the source give for `OCCOCCO` here?
A: Its outcome is “inactive”.

Q: For `CC(C)(OOC(C)(C)c1ccccc1)c1ccccc1`, which AC50 is on record?
A: The AC50 was 78.3 µM (active).

Q: Which outcome does the source give for `CCC(C)c1ccc(O)cc1` (stereo not given) here?
A: Its outcome is “inactive”.

Q: For `Cc1cc(N=Nc2ccccc2C)ccc1N`, which outcome is on record?
A: The outcome was “inactive”.

Q: For `CCCCCCCCn1sccc1=O`, which outcome is on record?
A: The outcome was “inactive”.

Q: Which outcome does the source give for `CCCCOC(=O)c1ccccc1C(=O)OCc1ccccc1` here?
A: The outcome was “inactive”.

Q: For `COC(=O)Nc1nc2ccccc2[nH]1`, which outcome is on record?
A: The outcome was “inactive”.

Q: Which outcome does the source give for `CC(C)(C)OOC(C)(C)CCC(C)(C)OOC(C)(C)C` here?
A: Its outcome is “inactive”.

Q: With `O=C1CCCO1` as the compound, how does the outcome read?
A: Its outcome is “inactive”.

Q: For `CCC[CH2][Sn]([Cl])([CH2]CCC)[CH2]CCC`, which outcome is on record?
A: The outcome was “inactive”.

Q: For `[O-][Cl+]O`, which outcome is on record?
A: Its outcome is “inactive”.

Q: With `ClCCOCCCl` as the compound, how does the outcome read?
A: The outcome was “inactive”.

Q: For `CC(C)(C)OOC(=O)c1ccccc1`, which outcome is on record?
A: Its outcome is “inactive”.

Q: With `c1ccc(NNc2ccccc2)cc1` as the compound, how does the outcome read?
A: Its outcome is “inactive”.

Q: With `Cc1ccc(N=C=O)cc1N=C=O` as the compound, how does the outcome read?
A: The outcome was “inactive”.

Q: With `Cc1cccc(N)c1N` as the compound, how does the outcome read?
A: Its outcome is “inactive”.

Q: Which outcome does the source give for `Clc1ccc(C(c2ccc(Cl)cc2)C(Cl)(Cl)Cl)cc1` here?
A: Its outcome is “inactive”.

Q: With `CN(C)c1ccc(C(=O)c2ccc(N(C)C)cc2)cc1` as the compound, how does the outcome read?
A: Its outcome is “inactive”.

Q: With `COC(=O)c1ccccc1N` as the compound, how does the outcome read?
A: Its outcome is “inactive”.

Q: Which outcome does the source give for `O=C(N[C@H](c1ccccc1)[C@@H]1CN2CCC1CC2)c1c(Cl)ccc(C(F)(F)F)c1Cl` here?
A: Its outcome is “inactive”.

Q: With `CN(C)c1ccccc1` as the compound, how does the outcome read?
A: Its outcome is “inactive”.

Q: For `O=[N+]([O-])c1ccc(Oc2ccc(Cl)cc2Cl)cc1`, which outcome is on record?
A: The outcome was “inactive”.

Q: With `CCCCCCCCOC(=O)c1ccc(C(=O)OCCCCCCCC)c(C(=O)OCCCCCCCC)c1` as the compound, how does the outcome read?
A: Its outcome is “inactive”.

Q: With `COP(=S)(OC)SCN1C(=O)c2ccccc2C1=O` as the compound, how does the outcome read?
A: Its outcome is “inactive”.
